Beta apoptosis = beta cell apoptosis inhibition; INS-1E cytokine-induced death, ATP luminescence, 48 h; percent of positive-control rescue, neutral wells zero; protection from apoptosis, % (concentration not given with the values); actives 0.8% (n = 300,000); AID 435005;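 active = Every replicate reaches about 75%, or at least half do and their mean reaches it too, limit read from the data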;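 also: higher means more ATP so stronger rescue from cytokine killing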
697 NFkB inh = lowers PMA/ionomycin-induced NF-kB signal in 697 B cells; AID 435022; 697 B-cell NF-kB luciferase reporter, 16 h; inhibition, % at 4 µM; actives 0.33% (n = 330,000); in the data active = inhibition above about 35%
Jurkat NFkB inh = lowers PMA/ionomycin-induced NF-kB signal in Jurkat cells; PMA/ionomycin-induced NF-kB luciferase reporter, luminescence; inhibition, % at 4 µM; actives 0.53% (n = 330,000); AID 435003; in the data active = inhibition above about 50%
Gli-Sufu antag = antagonists of Gli-Sufu signaling; Sufu-KO-LIGHT fibroblasts, Gli luciferase reporter luminescence; actives 0.74% (n = 340,000); inhibition, % at 5 µM; AID 588413;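 active = inhibition above about 55%, limit read from the data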
Gli-Sufu confirm = confirmation of Gli-SUFU pathway antagonists | shares compounds with Gli-Sufu antag | Sufu-KO-LIGHT cells, Gli luciferase reporter, luminescence | inhibition, % at 5 µM | actives 40% (n = 2,500);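 active = mean inhibition at 5 µM reaching about 45%, limit read from the data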
SufuKO cytotox = counter-screen for Gli-SUFU antagonists: cytotoxicity; AID 651994; actives 32% (n = 2,500); cytotoxicity, % at 5 µM; Sufu-KO-LIGHT cells cytotoxicity, ATP luminescence; shares compounds with Gli-Sufu antag;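 active = mean cytotoxicity at 5 µM above about 25%, limit read from the data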;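 also: cells exposed to compound overnight for roughly 16 to 18 hours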
Wnt3a counter = counter-screen for Gli-SUFU antagonists: Wnt3a reporter inhibition; Wnt-LIGHT cells, Wnt3a-driven luciferase reporter, luminescence; inhibition, % at 6.25 µM; actives 20% (n = 2,500); shares compounds with Gli-Sufu antag; AID 651995;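 active = mean inhibition above about 25%, limit read from the data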
Numbers stand for hits; . = inactive; / = no result given. The list is not random: actives were taken first. Their share in the collection is about 1.8%.

SMILES | Beta apoptosis | 697 NFkB inh | Jurkat NFkB inh | Gli-Sufu antag | Gli-Sufu confirm | SufuKO cytotox | Wnt3a counter
O=C1CC(N2CCCCC2)C(=O)N1c1ccccc1 (stereo not drawn) | . | . | . | . | / | / | /
CCC(C)NC(=O)COC(=O)Cc1sc(N)nc1-c1ccc(C)cc1 (stereo not drawn) | . | . | . | . | / | / | /
CCCCC(=O)Nc1cc([N+](=O)[O-])ccc1Cl | . | . | . | 92.4 | . | . | 32.6
CCOc1ccc(S(=O)(=O)N(C)c2ccc(OCC(=O)NCc3cccnc3)cc2)cc1 | . | . | . | . | / | / | /
O=C(NCCC1=CCCCC1)Nc1ccc2nsnc2c1 | . | . | . | . | / | / | /
O=C(c1cnn2c(C(F)F)cc(-c3ccccc3)nc12)N1CCc2ccccc21 | . | . | . | . | / | / | /
COc1ccc(Cl)cc1NC(=O)CN(C)C1CCCCC1 | . | . | . | . | / | / | /
Cc1ccccc1NC(=O)NCCc1ccc(Cl)cc1 | . | . | . | . | / | / | /
COc1cc(C2C3=C(COC3=O)Oc3cc4c(cc32)OCO4)cc(OC)c1OC(C)=O (stereo not drawn) | / | / | / | 62.7 | 49.9 | 63.3 | .
O=C(N[C@@H]1C/C=C\C[C@@H](CC(=O)N(CCO)Cc2ccccc2)C(=O)N[C@@H](c2ccccc2)COC1=O)OCC1c2ccccc2-c2ccccc21 | . | . | . | 56 | 56 | . | .
Cc1ccc(S(=O)(=O)N(C)C)cc1NC(=S)NC(C)CCC(C)C (stereo not drawn) | . | . | . | 56.0 | . | . | .
Cc1cc(C)cc(OCC(=O)NCC2CCCO2)c1 (stereo not drawn) | . | . | . | 71 | . | . | 38
C=CCn1c(SCn2nnc3ccccc3c2=O)nc2scc(-c3cccs3)c2c1=O | . | . | . | . | . | . | .
N=c1nc2n(cc1F)C1OC(CO)C(O)C1O2 (stereo not drawn) | / | / | / | 56 | 47 | 26 | 36
O=C1CCCC(O)=C1C=NCc1ccccc1 | . | . | . | 58 | . | . | .
c1ccc(SCCCCN2CCOCC2)cc1 | . | . | . | . | . | 27 | .
CC(C)=CCN1CCN(Cc2cccn2-c2nccs2)CC1CCO (stereo not drawn) | / | . | . | . | / | / | /
O=C(CN1C(=O)C2C3C=CC(C3)C2C1=O)Nc1ccc2nccnc2c1 (stereo not drawn) | . | . | . | . | / | / | /
CCn1c(=N)c(C(=O)NC)cc2c(=O)n3cccc(C)c3nc21 | / | / | / | . | / | / | /
CCCS(=O)(=O)N1CCN(Cc2ccccc2C(F)(F)F)CC1 | . | . | . | . | / | / | /
CCN(CC)c1ccc(NC(=O)Cn2nnc(-c3cccc(OC)c3OC)n2)c(C)c1 | / | . | . | . | / | / | /
N#Cc1c(NC(=O)CSc2nc(N)cc(=O)[nH]2)sc2c1CCCCCC2 | . | . | . | . | / | / | /
O=C(CCS(=O)(=O)c1ccccc1)Nc1ccccc1N1CCOCC1 | . | . | . | 66.1 | . | . | .
CCOC(=O)c1c(C)[nH]c(C(=O)CN2C(=O)NC(C)(C)C2=O)c1C | / | . | . | . | / | / | /
Cc1ccc(-c2nnc(N3CCC(C)CC3)c3ccccc23)cc1C | . | . | . | . | . | . | 26.7
SMILES | Beta apoptosis | 697 NFkB inh | Jurkat NFkB inh | Gli-Sufu antag | Gli-Sufu confirm | SufuKO cytotox | Wnt3a counter
NC1=NC[C@H](c2ccccc2)N1CCCCC1CCCCC1 | . | . | . | 61.8 | 53.7 | 34.2 | .
CCOC(=O)CNC(=O)CSc1nc(-c2ccc(C)cc2)ns1 | . | . | . | . | / | / | /
CCOC(=O)CNC(=O)CSc1nc(-c2ccccc2)ns1 | . | . | . | 61.8 | . | . | .
O=C(COC(=O)Cc1ccccc1[N+](=O)[O-])Nc1nnc(-c2ccccc2)o1 | . | . | . | . | / | / | /
O=C(CN1CCN(Cc2ccccc2)CC1)Nc1nnc(C(F)(F)F)s1 | / | . | . | 63 | . | . | .
CCN1C[C@@H]2[C@@H]3C(=O)N(C)C(=O)[C@@H]3[C@](C)(C1=O)N2C(=O)c1ccc(Cl)cc1 | / | / | / | . | / | / | /
CCN1C(=NCCOC)N[C@@H](CCc2ccccc2)[C@H](C(=O)OC)[C@H]1C | . | . | . | . | / | / | /
N#Cc1cccc(NC(=O)CNc2cccc(S(=O)(=O)N3CCCC3)c2)c1 | . | . | . | 65.7 | . | . | .
CCC1=C(CC2NCCc3ccccc32)CC2c3cc(OC)c(OC)cc3CCN2C1 (stereo not drawn) | / | / | / | . | 59.6 | . | 85.4
Cc1ccc(-c2noc(CCCC(=O)NCC3CCCO3)n2)cc1 (stereo not drawn) | . | . | . | 56 | . | . | .
CN=c1scc(-c2ccccc2Br)n1/N=C/c1ccc[nH]1 | . | . | . | / | / | / | /
Cc1ccc(C)c2sc(NC(=O)CN3C(=O)CCC3=O)nc12 | . | . | . | . | / | / | /
COc1cc(C2C(C#N)=C(C)NC3=C2C(=O)c2ccccc23)cc(OC)c1OC (stereo not drawn) | . | . | . | . | 58.0 | 55.3 | .
O=[N+]([O-])c1ccc(N2CCCCC2)s1 | . | . | . | . | / | / | /
COc1cc(-c2nnc(SCC(=O)O)n2-c2ccccc2)cc(OC)c1OC | / | . | . | . | / | / | /
COc1cccc(CN(C)C(=O)c2cc(COc3c(F)cccc3F)on2)c1 | . | . | . | . | / | / | /
Cc1nn2c(Nc3ccccc3)c3c(nc2c1-c1ccccc1)CCC3 | . | . | . | . | / | / | /
CCC(=O)c1ccc(OCC(=O)Nc2ccccc2C(=O)N2CCCCC2)cc1 | . | . | . | . | / | / | /
Cc1c(NC(=O)c2cc(-c3ccccc3)nc3ccccc23)c(=O)n(-c2ccccc2)n1C | . | . | . | . | / | / | /
CC(=O)NC1=NN(C(C)=O)C(C)(c2ccc3ccccc3c2)S1 (stereo not drawn) | . | . | . | . | / | / | /
COc1ccc(CNc2cc(C)nc3ncnn23)c(OC)c1 | . | . | . | . | 46.0 | . | .
Cc1ccc(-c2nc(N)sc2CC(=O)OCC(=O)NCCC(C)C)cc1 | . | . | . | 58 | . | . | 31
COCCNC(=O)c1cccc(OC2CCN(Cc3ccc(C(=O)OC)cc3)CC2)c1 | / | . | . | 60 | . | . | .
COc1cccc(/C=N/Nc2nnc3c(n2)[nH]c2ccccc23)c1OC | . | . | . | . | / | / | /
O=C(N[C@H]1C/C=C\C[C@H](CC(=O)N(CCO)Cc2ccccc2)C(=O)N[C@H](Cc2c[nH]c3ccccc23)COC1=O)OCC1c2ccccc2-c2ccccc21 | . | . | . | . | / | / | /
